From the supplement of paper PMC8728848
This is one part of a sample in which the strongest signals are shown more often than they occur.

How the values were obtained:
Assay in all cases: glycan array binding signal (z-score within array); higher = stronger binding
Conditions in all cases: glycan notation: IUPAC condensed, linker removed
[1] = molecular target: Fuc(a1-2)Gal(b1-3)GlcNAc(b1-2)Man(a1-3)[Fuc(a1-2)Gal(b1-3)GlcNAc(b1-2)Man(a1-6)]Man(b1-4)GlcNAc(b1-4)GlcNAc
Method in brief: (§1)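 Glycan array binding is given as a within-array Z-score, which can be read as non-binding when negative. The arrays, 3228 of them, came from the Consortium for Functional Glycomics database and were retained only where the protein sequence was available. Z-scores were averaged across arrays of the same protein sequence at different concentrations or buffers and across linkers.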

[2] = molecular target: Fuc(a1-2)Gal(b1-3)[Fuc(a1-4)]GlcNAc
Method in brief: as §1

[3] = molecular target: Fuc(a1-2)Gal(b1-4)GlcNAc(b1-2)Man
Method in brief: as §1

[4] = molecular target: Fuc(a1-2)Gal(b1-4)[Fuc(a1-3)]GlcNAc(b1-3)[Neu5Ac(a2-6)Gal(b1-4)GlcNAc(b1-6)]Gal(b1-4)Glc
Method in brief: as §1

[5] = molecular target: Fuc(a1-3)[Gal(b1-4)]GlcNAc(b1-3)GalNAc
Method in brief: as §1

[6] = molecular target: Fuc(a1-3)[Gal3S(b1-4)]GlcNAc6S
Method in brief: as §1

[7] = molecular target: Gal(a1-3)Gal(b1-3)GlcNAc
Method in brief: as §1

[8] = molecular target: Gal(a1-3)Gal(b1-3)[Fuc(a1-4)]GlcNAc(b1-2)Man(a1-3)[Gal(a1-3)Gal(b1-3)[Fuc(a1-4)]GlcNAc(b1-2)Man(a1-6)]Man(b1-4)GlcNAc(b1-4)GlcNAc
Method in brief: as §1

[9] = molecular target: Gal(a1-3)GalNAc
Method in brief: as §1

[10] = molecular target: Gal(a1-4)Gal(b1-4)Glc
Method in brief: as §1

[11] = molecular target: Gal(b1-3)Gal(b1-4)GlcNAc
Method in brief: as §1

[12] = molecular target: Gal(b1-3)GlcNAc(b1-3)Gal(b1-4)[Fuc(a1-3)]GlcNAc(b1-6)[Gal(b1-3)GlcNAc(b1-3)]Gal(b1-4)Glc
Method in brief: as §1

[13] = molecular target: Gal(b1-3)[Fuc(a1-4)]GlcNAc(b1-3)Gal(b1-3)[Fuc(a1-4)]GlcNAc
Method in brief: as §1

[14] = molecular target: Gal(b1-4)GlcNAc(b1-2)Man(a1-6)[GlcNAc(b1-2)Man(a1-3)]Man(b1-4)GlcNAc(b1-4)GlcNAc
Method in brief: as §1

[15] = molecular target: Gal(b1-4)GlcNAc(b1-3)Gal(b1-4)GlcNAc
Method in brief: as §1

[16] = molecular target: Gal(b1-4)GlcNAc(b1-3)Gal(b1-4)GlcNAc(b1-2)[Gal(b1-4)GlcNAc(b1-3)Gal(b1-4)GlcNAc(b1-6)]Man(a1-6)[Gal(b1-4)GlcNAc(b1-3)Gal(b1-4)GlcNAc(b1-2)Man(a1-3)]Man(b1-4)GlcNAc(b1-4)GlcNAc
Method in brief: as §1

[17] = molecular target: Gal(b1-4)GlcNAc(b1-3)Gal(b1-4)GlcNAc(b1-2)[Gal(b1-4)GlcNAc(b1-3)Gal(b1-4)GlcNAc(b1-6)]Man(a1-6)[Gal(b1-4)GlcNAc(b1-3)Gal(b1-4)GlcNAc(b1-2)Man(a1-3)]Man(b1-4)GlcNAc(b1-4)[Fuc(a1-6)]GlcNAc
Method in brief: as §1

[18] = molecular target: Gal(b1-4)GlcNAc(b1-3)Gal(b1-4)GlcNAc(b1-3)Gal(b1-4)GlcNAc(b1-2)Man(a1-3)[Gal(b1-4)GlcNAc(b1-3)Gal(b1-4)GlcNAc(b1-3)Gal(b1-4)GlcNAc(b1-2)Man(a1-6)]Man(b1-4)GlcNAc(b1-4)[Fuc(a1-6)]GlcNAc
Method in brief: as §1

[19] = molecular target: Gal(b1-4)GlcNAc(b1-3)Gal(b1-4)GlcNAc(b1-3)Gal(b1-4)GlcNAc(b1-3)Gal(b1-4)GlcNAc(b1-3)Gal(b1-4)GlcNAc(b1-2)Man(a1-3)[Gal(b1-4)GlcNAc(b1-3)Gal(b1-4)GlcNAc(b1-3)Gal(b1-4)GlcNAc(b1-3)Gal(b1-4)GlcNAc(b1-3)Gal(b1-4)GlcNAc(b1-2)Man(a1-6)]Man(b1-4)GlcNAc(b1-4)GlcNAc
Method in brief: as §1

[20] = molecular target: Gal(b1-4)GlcNAc(b1-3)Gal(b1-4)GlcNAc(b1-3)[Gal(b1-4)GlcNAc(b1-3)Gal(b1-4)GlcNAc(b1-6)]GalNAc
Method in brief: as §1

[21] = molecular target: Gal(b1-4)GlcNAc(b1-3)[Fuc(a1-3)GlcNAc(b1-6)]Gal(b1-4)Glc
Method in brief: as §1

[22] = molecular target: Gal(b1-4)GlcNAc(b1-6)[Gal(b1-3)]GalNAc
Method in brief: as §1

[23] = molecular target: Gal3S(b1-3)GlcNAc
Method in brief: as §1

[24] = molecular target: Gal3S(b1-3)[Fuc(a1-4)]GlcNAc
Method in brief: as §1

[25] = molecular target: Gal3S(b1-4)[Fuc(a1-3)]Glc6S
Method in brief: as §1

[26] = molecular target: Gal3S(b1-4)[Fuc(a1-3)]GlcNAc6S
Method in brief: as §1

[27] = molecular target: Gal3S6S(b1-4)GlcNAc6S
Method in brief: as §1

[28] = molecular target: Gal6P(b1-4)GlcNAc
Method in brief: as §1

[29] = molecular target: Gal6S(b1-3)GlcNAc6S
Method in brief: as §1

[30] = molecular target: Gal6S(b1-4)Glc6S
Method in brief: as §1

[31] = molecular target: Gal6S(b1-4)GlcNAc6S
Method in brief: as §1

[32] = molecular target: GalNAc(b1-3)Gal(a1-6)Gal(b1-4)Glc
Method in brief: as §1

[33] = molecular target: GalNAc3S(b1-4)GlcNAc3S
Method in brief: as §1

[34] = molecular target: Glc(a1-4)Glc(a1-4)Glc(a1-4)Glc
Method in brief: as §1

[35] = molecular target: Glc(a1-6)Glc(a1-6)Glc(a1-6)Glc
Method in brief: as §1

[36] = molecular target: GlcA(b1-6)Gal
Method in brief: as §1

[37] = molecular target: GlcNAc(b1-3)Gal
Method in brief: as §1

[38] = molecular target: GlcNAc(b1-3)Gal(b1-4)GlcNAc(b1-2)Man(a1-3)[GlcNAc(b1-3)Gal(b1-4)GlcNAc(b1-2)Man(a1-6)]Man(b1-4)GlcNAc(b1-4)GlcNAc
Method in brief: as §1

[39] = molecular target: GlcNAc(b1-3)Gal(b1-4)GlcNAc(b1-3)Gal(b1-4)GlcNAc(b1-2)Man(a1-3)[GlcNAc(b1-3)Gal(b1-4)GlcNAc(b1-3)Gal(b1-4)GlcNAc(b1-2)Man(a1-6)]Man(b1-4)GlcNAc(b1-4)GlcNAc
Method in brief: as §1

[40] = molecular target: GlcNAc(b1-3)Gal(b1-4)GlcNAc(b1-6)[GlcNAc(b1-3)]Gal(b1-4)GlcNAc
Method in brief: as §1

[41] = molecular target: Man(a1-2)Man(a1-2)Man(a1-3)Man
Method in brief: as §1

[42] = molecular target: Man(a1-3)[Man(a1-6)]Man(a1-6)[Man(a1-3)]Man
Method in brief: as §1

[43] = molecular target: Man(a1-3)[Man(a1-6)]Man(a1-6)[Man(a1-3)]Man(b1-4)GlcNAc(b1-4)GlcNAc
Method in brief: as §1

[44] = molecular target: Man(a1-3)[Man(a1-6)]Man(b1-4)GlcNAc(b1-4)[Fuc(a1-6)]GlcNAc
Method in brief: as §1

[45] = molecular target: Man(a1-6)Man
Method in brief: as §1

[46] = molecular target: Neu5Ac(a2-3)Gal(b1-3)[Fuc(a1-4)]GlcNAc(b1-3)Gal(b1-3)[Fuc(a1-4)]GlcNAc
Method in brief: as §1

[47] = molecular target: Neu5Ac(a2-3)Gal(b1-3)[Fuc(a1-4)]GlcNAc(b1-3)Gal(b1-4)[Fuc(a1-3)]GlcNAc
Method in brief: as §1

[48] = molecular target: Neu5Ac(a2-3)Gal(b1-4)GlcNAc(b1-2)Man(a1-3)[Neu5Ac(a2-3)Gal(b1-4)GlcNAc(b1-2)Man(a1-6)]Man(b1-4)GlcNAc(b1-4)[Fuc(a1-6)]GlcNAc
Method in brief: as §1

[49] = molecular target: Neu5Ac(a2-3)Gal(b1-4)GlcNAc(b1-3)Gal(b1-4)GlcNAc(b1-3)Gal(b1-4)GlcNAc(b1-2)Man(a1-3)[Neu5Ac(a2-3)Gal(b1-4)GlcNAc(b1-3)Gal(b1-4)GlcNAc(b1-3)Gal(b1-4)GlcNAc(b1-2)Man(a1-6)]GalNAc
Method in brief: as §1

[50] = molecular target: Neu5Ac(a2-3)Gal(b1-4)GlcNAc(b1-3)Gal(b1-4)[Fuc(a1-3)]GlcNAc
Method in brief: as §1

[51] = molecular target: Neu5Ac(a2-3)Gal6S(b1-4)GlcNAc
Method in brief: as §1

[52] = molecular target: Neu5Ac(a2-6)Gal(b1-4)GlcNAc(b1-3)Gal(b1-4)GlcNAc(b1-3)Gal(b1-4)GlcNAc(b1-2)Man(a1-3)[Neu5Ac(a2-6)Gal(b1-4)GlcNAc(b1-3)Gal(b1-4)GlcNAc(b1-3)Gal(b1-4)GlcNAc(b1-2)Man(a1-6)]GalNAc
Method in brief: as §1

[53] = molecular target: Neu5Ac(a2-6)Gal(b1-4)GlcNAc(b1-3)Gal(b1-4)[Fuc(a1-3)]GlcNAc(b1-3)Gal(b1-4)[Fuc(a1-3)]GlcNAc
Method in brief: as §1

[54] = molecular target: Neu5Ac(a2-6)Gal(b1-4)GlcNAc6S
Method in brief: as §1

[55] = molecular target: Neu5Gc(a2-3)Gal(b1-4)GlcNAc(b1-3)Gal(b1-4)GlcNAc(b1-2)Man(a1-3)[Neu5Gc(a2-3)Gal(b1-4)GlcNAc(b1-3)Gal(b1-4)GlcNAc(b1-2)Man(a1-6)]Man(b1-4)GlcNAc(b1-4)GlcNAc
Method in brief: as §1

B1: EULS2 M2 (Oryza sativa) (protein)
chain: MVYCRANPNYAMTARNGAVVLAPANPKDEYQHWIKDMRWSTSIKDEEGYPAFALVNKATGQAIKHSLGQSHPVRLVPYNPEVMDESVLWTESRDVGNGFRCIRMVNNIYLNFDAFHGDKYHGGVRDGTDIVLWKLCEGDSQRWKIQPYYILEQKLISEEDLNSAVDHHHHHH
glycan array binding signal (z-score) [1]: 2.57
glycan array binding signal (z-score) [2]: 0.051
glycan array binding signal (z-score) [3]: -0.221
glycan array binding signal (z-score) [4]: -0.288
glycan array binding signal (z-score) [5]: -0.239
glycan array binding signal (z-score) [6]: 0.046
glycan array binding signal (z-score) [7]: 6.13
glycan array binding signal (z-score) [8]: 0.228
glycan array binding signal (z-score) [9]: -0.346
glycan array binding signal (z-score) [10]: -0.552
glycan array binding signal (z-score) [11]: -0.911
glycan array binding signal (z-score) [12]: -0.897
glycan array binding signal (z-score) [13]: -0.418
glycan array binding signal (z-score) [14]: -0.086
glycan array binding signal (z-score) [15]: 0.298
glycan array binding signal (z-score) [16]: 1.3
glycan array binding signal (z-score) [17]: 0.142
glycan array binding signal (z-score) [18]: -0.152
glycan array binding signal (z-score) [19]: 2.79
glycan array binding signal (z-score) [20]: -0.129
glycan array binding signal (z-score) [21]: -0.485
glycan array binding signal (z-score) [22]: 0.142
glycan array binding signal (z-score) [23]: -0.359
glycan array binding signal (z-score) [24]: -0.012
glycan array binding signal (z-score) [25]: 0.271
glycan array binding signal (z-score) [26]: 3.8
glycan array binding signal (z-score) [27]: 13.3
glycan array binding signal (z-score) [28]: -0.418
glycan array binding signal (z-score) [29]: 4.18
glycan array binding signal (z-score) [30]: 4.74
glycan array binding signal (z-score) [31]: 2.72
glycan array binding signal (z-score) [32]: 0.855
glycan array binding signal (z-score) [33]: 0.228
glycan array binding signal (z-score) [34]: -0.217
glycan array binding signal (z-score) [35]: -0.066
glycan array binding signal (z-score) [36]: 0.412
glycan array binding signal (z-score) [37]: -0.404
glycan array binding signal (z-score) [38]: -0.176
glycan array binding signal (z-score) [39]: 0.163
glycan array binding signal (z-score) [40]: -0.388
glycan array binding signal (z-score) [41]: -0.332
glycan array binding signal (z-score) [42]: 7.3
glycan array binding signal (z-score) [43]: 3.29
glycan array binding signal (z-score) [44]: 0.966
glycan array binding signal (z-score) [45]: 5.83
glycan array binding signal (z-score) [46]: 0.084
glycan array binding signal (z-score) [47]: -0.548
glycan array binding signal (z-score) [48]: -0.323
glycan array binding signal (z-score) [49]: -0.26
glycan array binding signal (z-score) [50]: -0.328
glycan array binding signal (z-score) [51]: -0.449
glycan array binding signal (z-score) [52]: 0.058
glycan array binding signal (z-score) [53]: -0.268
glycan array binding signal (z-score) [54]: -0.389
glycan array binding signal (z-score) [55]: 0.09
